Cycloheximide cs: counter-screen hit for Shiga toxin inhibitors, cycloheximide; cell reporter, cycloheximide protein synthesis inhibition counterscreen; max response, %; hit rate 12% among 300,000; in the data active means max response mostly above about 13%, no sharp cut-off; inactive means mostly below about 14%; further: read at 38.3 µM for the half of the compounds with a filed dose; 0% is about no effect
Shiga inhibitor: inhibitors of Shiga toxin in Vero cells | Vero cells, Shiga toxin protein synthesis inhibition reporter | inhibition, % at 38.7 µM | hit rate 9.2% among 290,000; in the data active means inhibition mostly above about 28%, no sharp cut-off; inactive means mostly below about 43%; further: 0% is about no effect
RE007 growth inh: less growth of the S. pombe RE007 Vpr strain | hit rate 0.21% among 360,000 | Potency, µM (titrated, usually from 92.2 µM), for the others: at the highest dose activity change, negative = less growth, usual class: inhibitors | S. pombe RE007 Vpr strain, BacTiter-Glo ATP luminescence, 24 h; active means well fitted falling curve with a large enough effect; inconclusive means small, poorly fitted or top-dose-only effect; inactive means no such curve, though single readings can be large or run the other way; further: potency means the concentration at half of the fitted maximal effect; on the % scale 0 is the no-effect control and ±100 the full control effect; nearly all actives have a fitted effect of over 50% in size
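Fission yeast RE007 carrying one integrated HIV-1 vpr copy, seeded at OD 0.01 in PMG+AL medium with 23 nL pinned compound. Grown 24 h at 30 degrees; viability read by BacTiter-Glo luminescence after 5 min.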
Giardia FBPA inh: blocks Giardia fructose-bisphosphate aldolase activity; A8B2U2; purified Giardia FBPA; Potency, µM (highest dose often 59.6 µM), for the others: top-dose activity, negative = inhibition, hits mostly inhibitors; hit rate 0.71% among 290,000; AID 2451; further: potency means the concentration at half of the fitted maximal effect; on the % scale 0 is the no-effect control and ±100 the full control effect; nearly all actives have a fitted effect of over 55% in size
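Giardia FBPA (40 nM reagent) was preincubated 10 min at RT with compound (up to 57.5 uM final), then substrate plus GAPDH/TPI/NAD/arsenate coupling system with diaphorase/resazurin was added; resorufin fluorescence (525/598 nm) was read after 20 min.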
LmPK inhibitor: blocks Leishmania mexicana pyruvate kinase activity. Q27686. AID 1721. purified LmPK, Kinase-Glo ATP luminescence, 1 h. hit rate 0.37% among 290,000. Potency, µM (series often up to 57.5 µM), without a hit: at the highest dose activity change, negative = inhibition, most hits filed as inhibitors; further: potency means the concentration at half of the fitted maximal effect; on the % scale 0 is the no-effect control and ±100 the full control effect
Target sequence (Q27686 whole entry, looked up): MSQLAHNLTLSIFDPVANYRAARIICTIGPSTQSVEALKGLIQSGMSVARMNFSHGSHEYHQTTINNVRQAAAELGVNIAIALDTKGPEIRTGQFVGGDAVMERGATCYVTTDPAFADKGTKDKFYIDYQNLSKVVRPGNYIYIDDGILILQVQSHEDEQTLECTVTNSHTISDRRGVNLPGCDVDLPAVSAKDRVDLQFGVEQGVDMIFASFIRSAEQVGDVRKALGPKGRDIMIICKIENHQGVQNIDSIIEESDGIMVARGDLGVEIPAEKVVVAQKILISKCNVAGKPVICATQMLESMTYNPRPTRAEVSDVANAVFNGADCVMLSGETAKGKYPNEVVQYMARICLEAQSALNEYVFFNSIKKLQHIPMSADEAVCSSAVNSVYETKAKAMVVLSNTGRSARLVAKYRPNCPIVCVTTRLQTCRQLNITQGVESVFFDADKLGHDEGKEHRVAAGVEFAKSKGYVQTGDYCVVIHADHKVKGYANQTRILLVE
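Pyruvate kinase activity monitored as ATP production (luciferase luminescence). Conditions: 0.1 nM enzyme, 0.5 mM PEP, 0.1 mM ADP, 1 h, RT; normalized against uninhibited and no-enzyme wells.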
Tb PYK inh: T. brucei pyruvate kinase inhibition; TbPYK enzyme, Kinase-Glo Plus ATP luminescence, 45 min; Potency, µM (series often up to 76.8 µM), for the others: at the highest dose activity, negative = inhibition, actives largely listed as inhibitors; hit rate 0.12% among 410,000; further: potency means the concentration at half of the fitted maximal effect; on the % scale 0 is the no-effect control and ±100 the full control effect; nearly all actives have a fitted effect of over 50% in size
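Luminescence from Kinase-Glo Plus, added after a 45-minute room-temperature reaction, served as the end-point read-out. The enzyme and substrate were preincubated with compound before ADP (130 uM final) initiated turnover. Concentration-effect curves came from normalized qHTS data.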
* marks the source's active call; other numbers are inactive results; i = inactive; ? = inconclusive; . = no result given; + = active, no number; [ ] = remark or other dose. The full list was thinned out, with hits kept by preference. Unless noted, the call rests on the fitted dose curve; in most records, active means well fitted curve in the direction sought with a large enough effect; inconclusive means small, poorly fitted or top-dose-only effect, or another doubt; inactive means no such curve, though single readings can be large; an effect the other way counts as inactive or inconclusive.

SMILES	Cycloheximide cs	Shiga inhibitor	RE007 growth inh	Giardia FBPA inh	LmPK inhibitor	Tb PYK inh
Fc1ccccc1COc1ccc(/C=N/n2cnnc2)cc1	12.6	8.7	8.2%	3.2%	2.5%	-0.2%
CN(Cc1cnn(C)c1)Cc1nc(C(c2ccccc2)c2ccccc2)no1	-2.4	-3.2	3.0%	-0.1%	2.1%	3.1%
O=C(Nc1ccc(Cl)cc1)Nc1cnccn1	27.4*	26.3	1.1%	1.5%	-4.4%	6.3%
O=C(N/N=C/c1c[nH]c2ccccc12)c1cccc(Cl)c1	46.8*	46.2*	2.3%	2.1%	-6.6%	0.7%
CCOc1ccc(N2C(=O)CC(N3CCc4ccccc43)C2=O)cc1 (centres undefined)	0.4	-23.8	4.9%	7.2%	1.0%	-20.9%
CCCCN1C(=O)C(=O)N(c2ccccc2)C1=S	66.6*	+	2.5%	-1.8%	-8.9%	-5.7%
Cc1cccc(NC(=S)NC(=O)C2CC2)c1	44.6*	35.5*	.	.	0.5%	.
C(=N\Nc1nc(-c2ccccc2)cs1)/c1ccncc1	42.8*	51.1*	34.5%	-10.9%	-0.2%	-7.6%
CC(=O)c1sc2nc(-c3cccs3)ccc2c1N	45.9*	100.8*	-29.5%	-23.5%	-12.5%	-7.4%
S=c1[nH]c(-c2ccccc2)cn1/N=C/c1cccs1	32.2*	44.7*	-2.1%	-0.2%	?	?
N#CCN1CCN(CC(=O)Nc2ccc(OCc3ccccc3)cc2)CC1	22.9*	-22.5	-3.8%	-10.9%	-0.4%	-6.4%
Cc1ccc(C2CC(=O)Nc3cc4c(cc32)OCCO4)cc1Br (centres undefined)	.	.	.	.	.	-12.3%
COc1cccc([C@@H]2Oc3ccc(OC)cc3C(=O)[C@H]2O)c1	39.5*	42.3*	-13.7%	-0.3%	2.6%	-0.9%
CCOC(=O)c1ccc(NC(=O)Nc2cccc(C)n2)cc1	-5.1	0.9	8.6%	2.3%	0.6%	-2.7%
COc1ccc(CN(C)CCc2ccccn2)cc1OC	-3.4	-2.5	12.2%	6.29µM*	9.2%	-1.3%
CN(C)c1cccc(C(=O)Nc2ccc(N3CCOCC3)cc2)c1	23.2*	76.7	-5.6%	-2.6%	-29.9%	1.2%
CCC/C(=N/NC(=O)c1cccc(Cl)c1)c1ccccc1	59.3*	79.9*	-8.9%	1.6%	3.1%	-11.2%
CCCSc1ccc(-c2nn(-c3ccccc3)cc2/C=C(/C#N)C(=O)N2CCOCC2)cc1	16.3*	-0.2	2.9%	-0.4%	2.9%	0.8%
Cc1cc(C)c(NC(=O)CCC(=O)N2Cc3ccccc3Oc3ncccc32)c(C)c1	.	.	.	.	.	2.8%
Cc1ccccc1C(=O)NNC(=O)c1ccoc1C	2.0	20.0	0.0%	6.2%	-15.5%	-0.4%
O=C(O/N=C1\CCS(=O)(=O)c2sccc21)c1c(F)cccc1F	14.4*	7.0	-3.6%	-0.7%	-1.2%	2.0%
CCN(CCO)c1ccc(N=Cc2c(O)n(C)c(=S)[nH]c2=O)cc1	44.2*	79.9*	-0.4%	?	-11.9%	-6.1%
CC1(C)CC(=O)C2=C(C1)Nc1ccccc1NC2c1nc2ccccc2[nH]1 (centres undefined)	42.0*	118.3*	-12.1%	?	0.3%	3.0%
CCOc1ccc(-c2nc(-c3cccnc3)no2)cc1	30.7*	23.1*	-17.4%	-0.9%	?	-13.7%
CCOc1ccccc1NC(=O)/C=C/c1ccccc1[N+](=O)[O-]	45.4*	6.2	-0.7%	-2.3%	-4.1%	-2.9%
SMILES	Cycloheximide cs	Shiga inhibitor	RE007 growth inh	Giardia FBPA inh	LmPK inhibitor	Tb PYK inh
COc1cc(OC)c(NS(=O)(=O)c2cc3c(cc2C)NC(=O)CO3)cc1Cl	.	.	.	.	.	1.5%
C=C(C)C1CC=C(C)/C(=N\NC(=O)CNc2cccc3ccccc23)C1 (centres undefined)	0.6	-6.9	-1.9%	-19.6%	-3.2%	3.3%
C/C(CC(=O)NC1CCCCCC1)=N\NC(=O)c1cnccn1	25.6*	45.7*	3.8%	-1.1%	0.6%	1.5%
COc1ccc(OCc2ccc(/C=N\NC(=O)c3sccc3C)o2)cc1	25.3*	67.6*	-17.7%	.	-4.4%	-7.5%
O=C(/C=C/c1ccccc1)Nc1nc(-c2cccs2)ns1	.	.	.	.	.	19.7%
O=C1CCC(c2ccccc2)=NN1	6.3	25.0	-14.8%	-0.3%	1.4%	-18.2%
CC(/C=N/NC(=O)CSc1nc2ccccc2n1C)=C\c1ccco1	-2.3	5.9	5.6%	-25.2%	4.0%	-6.1%
O=C(Nc1ccc2oc(=O)ccc2c1)c1ccc2ccccc2c1	11.5	25.3	-18.3%	-11.4%	-8.7%	-3.9%
CC(C)(C)NC(=O)C(c1ccncc1)N(C(=O)Cn1nnc(-c2ccc(F)cc2)n1)c1cccc(F)c1 (centres undefined)	28.5*	55.9	21.9%	-0.3%	0.8%	-0.7%
O=C(Cc1ccccc1)Nc1ccc2oc(=O)ccc2c1	13.5*	20.6	-3.6%	-0.7%	-0.2%	1.0%
CC(=O)Nc1sc2c(c1C#N)CCC2	11.1	-1.5	-24.5%	-5.7%	2.1%	-4.3%
CCOC(=O)c1c(-c2ccc(C)s2)csc1NC(=O)c1cccs1	-4.4	5.9	-3.1%	0.8%	-1.2%	-13.7%
COC(=O)c1c(SCC(=O)Nc2cc(F)ccc2F)[nH]c2ccc(C)cc2c1=O	.	.	.	.	.	-0.3%
COC(=O)C(CCSC)NC(=O)c1cc2c(n(-c3ccc(C)cc3)c1=O)CCCC2=O (centres undefined)	19.4*	24.5	-4.2%	-9.0%	27.2%	-1.7%
Cc1ccsc1C(=O)Nc1ccc2c(c1)OCCO2	29.0*	27.4*	-23.6%	-7.8%	15.8µM*	?
CN(c1ccc(C(=O)Nc2nccs2)cc1)S(=O)(=O)c1ccccc1	37.7*	56.6*	1.9%	-3.7%	7.8%	-1.4%
Nc1cccc(-c2cn3ccsc3n2)c1	.	.	.	.	.	-7.4%
CC(C)c1ccc(-c2nnc(SCC(=O)NC3CC3)n2C)cc1	12.6*	37.0*	-1.3%	.	-7.3%	-13.3%
COc1ccc(C(=O)Nc2cc(-c3nc4ccccc4s3)ccc2OC)cc1	.	.	.	.	.	-7.8%
Cc1cc(C)cc(C(=O)Nc2cccnc2Cl)c1	-4.3	-4.9	-2.4%	-7.3%	-3.8%	0.5%
O=C(Nc1ccc2nc(SCCOc3ccccc3)sc2c1)c1cccs1	.	.	.	.	.	-1.4%
O=C(NC1CCN(S(=O)(=O)c2ccccc2)CC1)c1ccc(F)cc1	0.5	-2.0	1.0%	-1.7%	-1.6%	7.9%
O=C(COC(=O)/C=C/c1ccco1)Nc1ncc(Cl)cc1Cl	0.7	21.6	-0.8%	0.8%	1.7%	-7.2%
N#Cc1c(NC(=O)CSc2nnnn2C2CCCCC2)sc2c1CCCC2	-7.3	-15.5	-10.1%	2.6%	1.5%	4.6%
O=C(CSCc1ccc(Cl)cc1)Nc1cccc(C(=O)O)c1	27.3*	52.0*	?	18.3%	-8.0%	-5.0%
